Results taken from the supplement of paper PMC10849652.
About 8,800 targets were measured; listed, in parts, are those with a hit and a random draw of the rest. About 0.5% of all pairs of compound and target were hits. Unmarked numbers belong to inactive results.

Experiments:
Experiment in all cases: log2 fold change, soluble protein after heating vs DMSO (PISA); higher = thermal stabilisation; K562 lysate, 10 uM; active = over 0.2 and 3.5 SD of the protein, either way, in both replicates (recomputed)
[1] = compound: C1=CC=C(C=C1)[C@H](COC2=CC3=C(C=C2)NC(=O)N3)NC(=O)C4=CC=CN(C4=O)CC5=CC(=C(C=C5)F)F
How it was run: (§1)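 Thermal stability, expressed as log-two fold change relative to solvent controls, is given from duplicates. Crude K562 extract in PBS pH 7.4 with 1 mM MgCl2, at 1 mg/mL protein, was treated with 10 μM compound for 30 min and heated in aliquots for 3 min across 48°C-58°C. After pooling, adjustment to 0.5% NP-40 at 4°C and centrifugation at 21,000xg for 90 min, supernatant protein was measured by TMTpro 16plex LC-MS/MS with channel sums equalised.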

[2] = compound: CC1=C(SC2=C1C(=N[C@H](C3=NN=C(N32)C)CC(=O)N)C4=CC=C(C=C4)Cl)C
How it was run: as §1

[3] = compound: CC1=C2C(=CC=C1)N=C(N(C2=O)C3=CC=CC=C3C)CN4C=NC5=C(N=CN=C54)N
How it was run: as §1

[4] = compound: Cc1sc2c(c1C)C(c1ccc(Cl)cc1)=N[C@@H](CC(=O)OC(C)(C)C)c1nnc(C)n1-2
How it was run: as §1

[5] = compound: c1ccc([C@@H]2C[C@H]2NC2CCNCC2)cc1
How it was run: as §1

Chain of UniProt Q9BSU1 (Q9BSU1 whole entry, looked up): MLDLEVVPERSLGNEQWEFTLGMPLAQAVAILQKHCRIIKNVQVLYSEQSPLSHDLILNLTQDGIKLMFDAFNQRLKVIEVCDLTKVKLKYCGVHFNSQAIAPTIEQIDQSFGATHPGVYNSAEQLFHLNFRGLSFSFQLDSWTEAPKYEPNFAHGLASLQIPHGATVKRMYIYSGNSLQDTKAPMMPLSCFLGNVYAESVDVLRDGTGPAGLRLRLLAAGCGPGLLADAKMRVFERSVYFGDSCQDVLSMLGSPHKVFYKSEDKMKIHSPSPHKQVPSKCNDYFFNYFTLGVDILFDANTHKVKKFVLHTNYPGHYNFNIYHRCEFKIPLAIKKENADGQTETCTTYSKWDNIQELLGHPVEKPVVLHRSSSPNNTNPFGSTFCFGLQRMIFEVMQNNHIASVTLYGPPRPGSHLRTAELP
Chain of UniProt O95352 (O95352 whole entry, looked up): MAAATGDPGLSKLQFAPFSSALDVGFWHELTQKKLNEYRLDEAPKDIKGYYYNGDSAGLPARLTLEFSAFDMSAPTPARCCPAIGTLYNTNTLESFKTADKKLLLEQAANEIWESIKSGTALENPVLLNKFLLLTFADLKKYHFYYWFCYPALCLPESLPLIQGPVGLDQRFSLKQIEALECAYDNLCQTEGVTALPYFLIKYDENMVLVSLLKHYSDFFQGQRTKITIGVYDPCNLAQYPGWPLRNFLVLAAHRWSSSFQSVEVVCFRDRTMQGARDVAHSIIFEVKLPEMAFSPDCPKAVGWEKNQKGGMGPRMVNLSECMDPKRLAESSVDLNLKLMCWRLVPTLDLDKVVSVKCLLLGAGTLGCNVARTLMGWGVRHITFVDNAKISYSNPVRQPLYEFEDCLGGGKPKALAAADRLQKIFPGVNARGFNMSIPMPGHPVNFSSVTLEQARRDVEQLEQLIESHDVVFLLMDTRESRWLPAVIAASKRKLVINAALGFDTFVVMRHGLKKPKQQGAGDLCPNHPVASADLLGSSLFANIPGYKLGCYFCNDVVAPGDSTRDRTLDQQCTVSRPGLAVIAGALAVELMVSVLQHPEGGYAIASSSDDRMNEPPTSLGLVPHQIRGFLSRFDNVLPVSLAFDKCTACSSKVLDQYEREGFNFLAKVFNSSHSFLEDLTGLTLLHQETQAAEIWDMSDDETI
Chain of UniProt O43861 (O43861 whole entry, looked up): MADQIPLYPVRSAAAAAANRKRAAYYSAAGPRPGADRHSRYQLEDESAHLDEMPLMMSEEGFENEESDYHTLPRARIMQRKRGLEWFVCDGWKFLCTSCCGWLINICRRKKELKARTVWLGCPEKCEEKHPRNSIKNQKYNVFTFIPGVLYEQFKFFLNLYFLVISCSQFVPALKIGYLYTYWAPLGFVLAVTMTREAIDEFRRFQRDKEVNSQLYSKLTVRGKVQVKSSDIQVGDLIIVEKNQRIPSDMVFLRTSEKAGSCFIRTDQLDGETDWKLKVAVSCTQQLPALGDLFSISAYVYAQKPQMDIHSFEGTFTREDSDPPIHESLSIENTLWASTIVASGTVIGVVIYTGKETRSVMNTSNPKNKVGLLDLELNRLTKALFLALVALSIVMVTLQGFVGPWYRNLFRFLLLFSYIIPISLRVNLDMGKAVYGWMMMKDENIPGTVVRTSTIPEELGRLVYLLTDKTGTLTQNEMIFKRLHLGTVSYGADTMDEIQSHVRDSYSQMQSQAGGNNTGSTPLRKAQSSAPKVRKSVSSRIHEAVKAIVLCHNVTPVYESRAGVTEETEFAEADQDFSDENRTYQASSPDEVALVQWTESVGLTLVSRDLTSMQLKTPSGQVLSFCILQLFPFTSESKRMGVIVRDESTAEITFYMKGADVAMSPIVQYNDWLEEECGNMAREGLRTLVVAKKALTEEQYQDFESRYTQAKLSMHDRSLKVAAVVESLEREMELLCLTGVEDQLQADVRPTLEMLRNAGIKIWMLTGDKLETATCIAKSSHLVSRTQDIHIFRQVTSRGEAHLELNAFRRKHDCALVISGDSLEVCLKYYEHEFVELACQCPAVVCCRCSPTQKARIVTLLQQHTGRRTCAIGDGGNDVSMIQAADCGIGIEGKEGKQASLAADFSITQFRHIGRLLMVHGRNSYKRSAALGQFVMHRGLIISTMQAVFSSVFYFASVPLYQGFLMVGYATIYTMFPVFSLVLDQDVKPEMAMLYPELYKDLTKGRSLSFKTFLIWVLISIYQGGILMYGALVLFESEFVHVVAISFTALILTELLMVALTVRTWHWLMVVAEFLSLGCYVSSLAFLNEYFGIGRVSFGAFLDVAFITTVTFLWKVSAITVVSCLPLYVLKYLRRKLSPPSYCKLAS
Chain of UniProt Q9UL45 (Q9UL45 whole entry, looked up): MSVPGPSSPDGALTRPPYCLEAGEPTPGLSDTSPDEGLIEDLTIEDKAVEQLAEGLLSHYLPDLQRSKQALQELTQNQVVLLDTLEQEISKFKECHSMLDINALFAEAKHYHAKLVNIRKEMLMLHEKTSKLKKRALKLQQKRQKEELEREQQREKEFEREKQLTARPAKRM
Chain of UniProt Q9H0Y0 (Q9H0Y0 whole entry, looked up): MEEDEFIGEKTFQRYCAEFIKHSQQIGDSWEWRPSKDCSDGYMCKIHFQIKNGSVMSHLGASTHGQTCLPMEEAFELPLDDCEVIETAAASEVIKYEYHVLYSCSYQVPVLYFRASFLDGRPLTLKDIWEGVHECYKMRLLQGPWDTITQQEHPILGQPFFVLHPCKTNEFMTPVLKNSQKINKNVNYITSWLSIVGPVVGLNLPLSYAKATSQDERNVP
Chain of UniProt Q96B23 (Q96B23 whole entry, looked up): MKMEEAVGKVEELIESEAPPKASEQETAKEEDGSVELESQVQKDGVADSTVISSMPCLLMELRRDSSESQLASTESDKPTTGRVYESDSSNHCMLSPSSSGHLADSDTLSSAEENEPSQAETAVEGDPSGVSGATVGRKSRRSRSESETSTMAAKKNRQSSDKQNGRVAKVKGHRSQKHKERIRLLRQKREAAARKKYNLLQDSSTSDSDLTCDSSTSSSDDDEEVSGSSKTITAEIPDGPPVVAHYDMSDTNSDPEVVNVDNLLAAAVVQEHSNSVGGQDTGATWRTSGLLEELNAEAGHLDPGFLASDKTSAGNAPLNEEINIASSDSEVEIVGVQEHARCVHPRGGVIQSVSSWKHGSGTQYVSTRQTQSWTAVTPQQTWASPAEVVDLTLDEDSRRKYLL
Chain of UniProt Q7L2Z9 (Q7L2Z9 whole entry, looked up): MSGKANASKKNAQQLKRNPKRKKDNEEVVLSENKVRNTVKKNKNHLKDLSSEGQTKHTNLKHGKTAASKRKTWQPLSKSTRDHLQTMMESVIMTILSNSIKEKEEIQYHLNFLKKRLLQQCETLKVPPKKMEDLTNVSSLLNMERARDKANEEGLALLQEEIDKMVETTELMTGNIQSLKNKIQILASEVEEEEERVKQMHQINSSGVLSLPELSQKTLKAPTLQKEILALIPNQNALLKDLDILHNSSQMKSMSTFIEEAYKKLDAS
Chain of UniProt O60826 (O60826 whole entry, looked up): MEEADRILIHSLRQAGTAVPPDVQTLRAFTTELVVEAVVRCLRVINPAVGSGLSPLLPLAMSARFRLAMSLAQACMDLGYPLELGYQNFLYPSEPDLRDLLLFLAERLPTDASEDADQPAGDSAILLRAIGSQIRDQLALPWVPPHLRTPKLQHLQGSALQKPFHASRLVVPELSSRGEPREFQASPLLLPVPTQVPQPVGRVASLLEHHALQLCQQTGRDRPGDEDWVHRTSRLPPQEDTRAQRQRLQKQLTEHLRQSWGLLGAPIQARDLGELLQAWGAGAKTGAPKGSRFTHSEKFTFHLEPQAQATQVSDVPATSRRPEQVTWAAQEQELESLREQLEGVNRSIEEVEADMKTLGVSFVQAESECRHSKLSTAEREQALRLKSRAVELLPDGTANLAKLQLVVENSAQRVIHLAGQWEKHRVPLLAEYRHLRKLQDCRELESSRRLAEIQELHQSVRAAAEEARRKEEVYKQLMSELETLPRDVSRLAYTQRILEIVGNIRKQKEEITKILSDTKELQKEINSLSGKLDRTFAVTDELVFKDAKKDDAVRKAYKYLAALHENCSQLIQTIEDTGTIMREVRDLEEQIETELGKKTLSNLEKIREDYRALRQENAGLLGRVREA
Chain of UniProt Q9BV29 (Q9BV29 whole entry, looked up): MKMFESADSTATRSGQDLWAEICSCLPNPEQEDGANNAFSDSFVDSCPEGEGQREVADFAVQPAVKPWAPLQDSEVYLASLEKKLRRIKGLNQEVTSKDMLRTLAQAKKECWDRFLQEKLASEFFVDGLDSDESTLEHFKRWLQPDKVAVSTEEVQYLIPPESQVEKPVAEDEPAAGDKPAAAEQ
Chain of UniProt Q9Y2V0 (Q9Y2V0 whole entry, looked up): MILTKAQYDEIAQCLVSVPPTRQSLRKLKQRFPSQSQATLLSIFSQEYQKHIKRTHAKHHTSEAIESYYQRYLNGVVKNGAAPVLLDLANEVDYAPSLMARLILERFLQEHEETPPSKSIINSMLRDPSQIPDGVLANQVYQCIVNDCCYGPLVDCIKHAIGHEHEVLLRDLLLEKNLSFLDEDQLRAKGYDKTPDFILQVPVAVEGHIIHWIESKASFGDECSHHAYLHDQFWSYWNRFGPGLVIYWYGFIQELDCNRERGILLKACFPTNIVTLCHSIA
Chain of UniProt P24863 (P24863 whole entry, looked up): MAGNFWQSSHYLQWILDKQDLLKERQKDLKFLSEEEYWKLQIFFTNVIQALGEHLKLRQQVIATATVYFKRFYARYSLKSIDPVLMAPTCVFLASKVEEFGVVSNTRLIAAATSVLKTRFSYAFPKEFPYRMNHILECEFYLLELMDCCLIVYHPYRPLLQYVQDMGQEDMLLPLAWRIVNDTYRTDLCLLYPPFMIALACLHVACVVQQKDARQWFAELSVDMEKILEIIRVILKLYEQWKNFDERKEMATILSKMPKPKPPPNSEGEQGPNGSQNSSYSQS
Chain of UniProt Q9H3K6 (Q9H3K6 whole entry, looked up): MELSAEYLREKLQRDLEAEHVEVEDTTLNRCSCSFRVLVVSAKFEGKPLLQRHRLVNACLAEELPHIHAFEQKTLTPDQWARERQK
Chain of UniProt P18859 (P18859 whole entry, looked up): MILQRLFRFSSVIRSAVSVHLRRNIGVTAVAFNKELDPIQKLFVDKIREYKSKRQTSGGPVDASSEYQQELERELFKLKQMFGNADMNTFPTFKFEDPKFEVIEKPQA

Row | Target | log2 fold change [1] | log2 fold change [2] | log2 fold change [3] | log2 fold change [4] | log2 fold change [5]
1 | BCKDHB (UniProt P21953) | 0.027 | 0.023 | 0.09 | 0.074 | 0.119
2 | CCNC (UniProt P24863) | 0.045 | -0.09 | -0.035 | -0.036 | -0.129
3 | CDK5RAP3 isoform 4 (UniProt Q96JB5) | -0.011 | -0.018 | 0.022 | -0.01 | -0.154
4 | CCDC22 (UniProt O60826) | -0.009 | 0 | -0.044 | 0.053 | 0.032
5 | C18orf25 isoform 2 (UniProt Q96B23) | -0.005 | 0.224 | 0.008 | 0.089 | -0.003
6 | AURKAIP1 (UniProt Q9NWT8) | 0.05 | 0.032 | -0.014 | 0.024 | 0.034
7 | ATP11A (UniProt P98196) | 0.04 | -0.014 | -0.004 | 0.005 | -0.026
8 | CDC123 (UniProt O75794) | -0.035 | 0.02 | -0.038 | 0.073 | 0.004
9 | CAD (UniProt P27708) | -0.011 | 0.009 | 0.003 | 0.022 | 0.002
10 | CARD9 (UniProt Q9H257) | -0.039 | 0.065 | 0.023 | -0.009 | 0.035
11 | CAPNS1 (UniProt U3KPR7) | 0.019 | 0.122 | – | – | –
12 | ATP9B (UniProt O43861) | 0.109 | -0.028 | 0.015 | -0.019 | -0.079
13 | ATXN2 (UniProt Q99700) | 0.013 | 0.016 | 0.075 | -0.02 | -0.021
14 | CCNH (UniProt P51946) | -0.028 | -0.004 | 0.022 | -0.039 | -0.01
15 | CASP3 (UniProt P42574) | 0.051 | -0.011 | 0.039 | 0.051 | 0.103
16 | CHCHD1 (UniProt Q96BP2) | -0.026 | 0.024 | -0.04 | -0.091 | 0.627 (active)
17 | CENPQ (UniProt Q7L2Z9) | -0.02 | -0.02 | 0.038 | 0.021 | -0.013
18 | ATAD3B (UniProt Q5T9A4) | 0.082 | -0.033 | -0.021 | 0.047 | 0.172
19 | CCAR2 (UniProt Q8N163) | 0.001 | 0.005 | -0.007 | 0.003 | 0.004
20 | C16orf70 (UniProt Q9BSU1) | -0.007 | -0.073 | -0.071 | 0.033 | –
21 | BLOC1S6 (UniProt Q9UL45) | -0.078 | 0.035 | -0.04 | -0.046 | 0.021
22 | CCDC186 (UniProt Q7Z3E2) | 0.031 | 0.085 | 0.055 | -0.016 | 0.105
23 | BAG4 (UniProt O95429) | 0.059 | 0.021 | -0.023 | 0.03 | 0.003
24 | CDC40 (UniProt O60508) | 0.036 | 0.003 | -0.099 | 0.099 | -0.03
25 | CCP110 (UniProt O43303) | -0.026 | 0.093 | 0.104 | -0.143 | –
26 | CCNYL1 (UniProt Q8N7R7) | -0.007 | -0.089 | -0.009 | -0.058 | -0.079
27 | CEP128 (UniProt Q6ZU80) | -0.38 | 0.338 | -0.023 | -0.125 | -0.507

Row | Target | log2 fold change [1] | log2 fold change [2] | log2 fold change [3] | log2 fold change [4] | log2 fold change [5]
28 | BNIP1 (UniProt Q12981) | 0.021 | -0.051 | 0.001 | 0.018 | 0.149
29 | CBX1 (UniProt P83916) | 0.031 | -0.03 | 0.032 | 0.009 | 0.13
30 | ATG7 (UniProt O95352) | 0.014 | 0.003 | 0.028 | -0.014 | 0.044
31 | CAPN15 (UniProt O75808) | -0.047 | 0.063 | -0.017 | -0.011 | 0.056
32 | CALB2 (UniProt P22676) | -0.067 | -0.053 | 0.009 | -0.007 | 0.013
33 | ATP13A1 (UniProt Q9HD20) | 0.006 | -0.001 | 0.079 | 0.064 | 0.03
34 | CDC7 (UniProt O00311) | -0.063 | 0.084 | 0.019 | 0.003 | 0.008
35 | CCDC130 (UniProt P13994) | 0.01 | 0.038 | – | – | –
36 | ATP2B4 (UniProt P23634) | -0.021 | 0.036 | 0.059 | 0.029 | -0.081
37 | C15orf41 (UniProt Q9Y2V0) | 0.111 | -0.007 | 0.029 | 0.084 | -0.008
38 | CBFA2T3 (UniProt O75081) | -0.029 | -0.01 | 0.058 | 0.009 | 0.019
39 | CAMKK1 isoform 2 (UniProt Q8N5S9) | 0.006 | 0.03 | 0.011 | 0.071 | -0.103
40 | CHCHD4 isoform 2 (UniProt Q8N4Q1) | 0.04 | -0.076 | -0.101 | -0.189 | -0.168
41 | C3 (UniProt P01024) | 0.013 | 0.054 | 0.132 | -0.035 | -0.03
42 | AURKA (UniProt O14965) | -0.053 | -0.001 | -0.042 | -0.055 | -0.157
43 | CD63 (UniProt P08962) | 0.006 | 0.001 | -0.008 | -0.13 | -0.242
44 | CBX5 (UniProt P45973) | 0.04 | -0.002 | -0.038 | 0.031 | -0.135
45 | C12orf45 (UniProt Q8N5I9) | 0.074 | 0 | -0.007 | -0.008 | -0.122
46 | BOLA2 (UniProt Q9H3K6) | -0.052 | 0.01 | -0.019 | 0.034 | 0.078
47 | CEP76 (UniProt Q8TAP6) | -0.009 | -0.01 | -0.043 | 0.002 | -0.027
48 | ATP5PF isoform 2 (UniProt P18859) | 0.085 | -0.086 | -0.05 | 0.075 | 0.228
49 | CCDC32 isoform 2 (UniProt Q9BV29) | -0.132 | -0.103 | -0.058 | 0.015 | -0.109
50 | BUB1B isoform 3 (UniProt O60566) | -0.013 | -0.005 | 0.027 | -0.003 | 0.02
51 | CAMK2B (UniProt Q13554) | 0.036 | -0.052 | -0.032 | -0.056 | -0.091
52 | ATRIP (UniProt Q8WXE1) | -0.042 | -0.02 | -0.056 | -0.032 | 0.093
53 | CCNK isoform 4 (UniProt O75909) | -0.018 | -0.045 | -0.026 | -0.047 | -0.175
54 | ATG10 (UniProt Q9H0Y0) | 0.008 | 0 | -0.057 | 0.047 | 0.076
